Where “and” joins values, the source holds several entries; their conditions need not be identical. Equal values may be shown once. Results filed as inconclusive are left out. Calls of active or inactive are those of the source. Unless noted, the call rests on the fitted dose curve; in most records, active means well fitted curve in the direction sought with a large enough effect; inconclusive means small, poorly fitted or top-dose-only effect, or another doubt; inactive means no such curve, though single readings can be large; an effect the other way counts as inactive or inconclusive.
Assays:
[1] = biological target: Cytochrome P450 1A2 (Homo sapiens) (UniProt P05177); test: p450-cyp1a2 (AID 410; calls by dose curve; further: potency means the concentration at half of the fitted maximal effect;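 on activity change, negative = inhibition: -100% = full effect of reference inhibitor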)
Sequence of Cytochrome P450 1A2 (Homo sapiens) (P05177 whole entry, looked up): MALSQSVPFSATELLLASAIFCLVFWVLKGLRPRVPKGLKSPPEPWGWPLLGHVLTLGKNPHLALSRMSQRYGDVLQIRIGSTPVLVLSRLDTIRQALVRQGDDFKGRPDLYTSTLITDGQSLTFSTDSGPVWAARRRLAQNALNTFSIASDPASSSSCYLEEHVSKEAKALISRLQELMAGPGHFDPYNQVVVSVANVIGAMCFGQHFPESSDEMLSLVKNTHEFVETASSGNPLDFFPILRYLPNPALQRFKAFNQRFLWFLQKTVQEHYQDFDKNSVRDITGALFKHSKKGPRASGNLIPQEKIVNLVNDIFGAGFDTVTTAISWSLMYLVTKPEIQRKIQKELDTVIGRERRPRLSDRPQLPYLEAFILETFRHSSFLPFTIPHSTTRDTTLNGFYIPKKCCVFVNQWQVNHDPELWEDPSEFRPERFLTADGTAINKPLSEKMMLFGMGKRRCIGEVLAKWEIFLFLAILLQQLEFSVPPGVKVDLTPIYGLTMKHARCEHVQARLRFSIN
How it was run: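 Luminescent demethylation readout: Luciferin-ME (100uM, equal to Km) turned over by 20nM CYP1A2 for 60 min at room temperature after NADPH regeneration addition, following 10 min compound preincubation. Normalization used 57 uM furafylline as full inhibition.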

[2] = NFAT Signaling Pathway (AID 444; active means well fitted curve in either direction with a large enough effect, not every such curve was filed as active;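 further: carbachol stimulus at about its EC50 of 1 µM final; on the % scale 0 is the no-effect control and ±100 the full control effect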); conditions: Jurkat NFAT-bla M1, carbachol, beta-lactamase ratio, 5 h; at 7.69 µM (top of the series) unless noted
How it was run: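 Jurkat cells carrying an NFAT-driven β-lactamase reporter and co-transfected muscarinic M1 receptor were treated with compound plus carbachol (1 uM final, an EC50 level) for 5 h at 37 °C. CCF4 loading followed for 1 h at RT; 460/530 nm ratio gave %activity.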

[3] = Stat Signaling Pathway (AID 446; active means well fitted curve in either direction with a large enough effect, not every such curve was filed as active;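 further: ME-180 cervical cancer cells given 40 pM IL-6 alongside compound; SIE-controlled beta-lactamase reporter measured as 460/530 nm FRET emission ratio; on the % scale 0 is the no-effect control and ±100 the full control effect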); conditions: ME-180 SIE beta-lactamase reporter, IL-6 stimulated, 5 h; at 7.69 µM (top of the series) unless noted
How it was run: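 Overnight-plated ME-180 cells bearing a STAT Inducible Element beta-lactamase reporter; 5 h co-exposure to compound and 40 pM IL-6; values normalized to 300 pM IL-6 and 125 nM JAK inhibitor controls.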

[4] = biological target: Glucocorticoid receptor (Homo sapiens) (UniProt P04150); test: GR-EFC Redistribution (AID 451; calls by dose curve; further: potency means the concentration at half of the fitted maximal effect); conditions: CHO-K1 GR-EFC translocation, beta-gal luminescence, 2 h
Sequence of Glucocorticoid receptor (Homo sapiens) (P04150 whole entry, looked up, the tested form may be a part): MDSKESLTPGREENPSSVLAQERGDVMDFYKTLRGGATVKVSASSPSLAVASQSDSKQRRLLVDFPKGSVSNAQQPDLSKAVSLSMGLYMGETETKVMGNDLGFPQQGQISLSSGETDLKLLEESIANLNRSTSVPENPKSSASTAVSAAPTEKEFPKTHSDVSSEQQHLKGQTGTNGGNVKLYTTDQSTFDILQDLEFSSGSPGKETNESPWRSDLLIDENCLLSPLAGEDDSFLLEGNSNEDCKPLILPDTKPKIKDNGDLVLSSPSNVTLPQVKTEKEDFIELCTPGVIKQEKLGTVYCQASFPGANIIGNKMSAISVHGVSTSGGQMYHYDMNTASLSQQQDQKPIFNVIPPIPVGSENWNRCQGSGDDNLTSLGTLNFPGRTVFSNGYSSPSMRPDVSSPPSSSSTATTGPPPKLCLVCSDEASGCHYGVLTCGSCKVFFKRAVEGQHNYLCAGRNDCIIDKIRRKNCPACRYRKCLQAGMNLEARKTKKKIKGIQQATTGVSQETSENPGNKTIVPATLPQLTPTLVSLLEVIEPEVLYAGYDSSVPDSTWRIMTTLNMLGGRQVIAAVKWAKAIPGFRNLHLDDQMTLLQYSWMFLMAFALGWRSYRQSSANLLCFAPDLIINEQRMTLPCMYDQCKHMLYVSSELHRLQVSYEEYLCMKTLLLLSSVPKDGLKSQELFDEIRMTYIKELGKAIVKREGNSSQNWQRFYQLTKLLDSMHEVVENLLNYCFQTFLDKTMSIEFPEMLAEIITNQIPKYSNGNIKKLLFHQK
How it was run: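 CHO-K1 cells stably expressing nuclear-localized β-gal enzyme acceptor and GR fused C-terminally to the enzyme donor fragment; ligand-driven nuclear translocation restores β-gal by complementation. Compounds titrated up to 46 uM final, 2 h at 37 °C; luminescence read.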

[5] = biological target: Mitogen-activated protein kinase 10 (Mus musculus) (UniProt Q61831); test: JNK3 AlphaScreen Assay (AID 530; active means well fitted curve in either direction with a large enough effect, not every such curve was filed as active;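 further: kinase came from lysate of stimulated human HepG2 cells; signal reports phosphorylation of biotinylated GST-cJun 1-79 at Ser73 with 10 µM ATP; on the % scale 0 is the no-effect control and ±100 the full control effect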)
How it was run: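 Phosphorylation of biotinylated GST-cJun(1-79) at Ser73 is measured by AlphaScreen proximity luminescence. Enzyme is JNK3 in HepG2 lysates activated with interleukin-1beta and tumor necrosis factor alpha; ATP is 10 uM final.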

[6] = biological target: 3',5'-cyclic-AMP phosphodiesterase 4B (Homo sapiens) (UniProt Q07343); test: qHTS Assay for Inhibitors of PDE-IV (AID 607; active means well fitted activation curve with a large enough effect in the main read-out, with a control signal flat, not every such curve was filed as active; further: % of control where 0% means no effect)
Sequence of 3',5'-cyclic-AMP phosphodiesterase 4B (Homo sapiens) (Q07343 whole entry, looked up): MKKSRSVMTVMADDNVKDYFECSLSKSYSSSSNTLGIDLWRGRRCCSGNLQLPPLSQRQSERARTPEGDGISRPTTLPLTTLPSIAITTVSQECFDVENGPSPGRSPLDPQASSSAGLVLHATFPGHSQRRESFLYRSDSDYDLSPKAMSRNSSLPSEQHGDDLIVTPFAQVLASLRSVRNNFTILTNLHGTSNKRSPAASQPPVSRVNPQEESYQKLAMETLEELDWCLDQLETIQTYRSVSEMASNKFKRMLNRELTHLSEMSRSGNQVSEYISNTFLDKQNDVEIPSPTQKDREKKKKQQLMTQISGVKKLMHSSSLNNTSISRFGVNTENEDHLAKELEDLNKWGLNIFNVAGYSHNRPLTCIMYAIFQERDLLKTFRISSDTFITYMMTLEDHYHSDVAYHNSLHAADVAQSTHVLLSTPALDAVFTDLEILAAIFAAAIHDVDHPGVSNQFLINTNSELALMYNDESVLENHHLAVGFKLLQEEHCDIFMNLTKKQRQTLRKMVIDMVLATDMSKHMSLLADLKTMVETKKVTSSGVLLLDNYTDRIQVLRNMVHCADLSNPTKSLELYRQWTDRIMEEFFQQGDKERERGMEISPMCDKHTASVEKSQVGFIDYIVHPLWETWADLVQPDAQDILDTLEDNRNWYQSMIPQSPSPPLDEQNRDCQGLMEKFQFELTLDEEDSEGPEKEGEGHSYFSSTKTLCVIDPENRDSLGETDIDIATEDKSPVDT
How it was run: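 Live HEK293 cells with a modified cyclic nucleotide-gated (CNG) channel report intracellular cAMP via membrane-potential dye fluorescence (ex 535/em 590 nm). Endogenous PDE-IV was targeted. Compounds were tested at up to 22.9 uM final; RO 20-1724 100 uM served as control.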

[7] = biological target: Cytochrome P450 3A4 (Homo sapiens) (UniProt P08684); test: qHTS Assay for Inhibitors and Substrates of Cytochrome P450 3A4 (AID 884); further: nearly all actives have a fitted effect of over 50% in size; further: potency means the concentration at half of the fitted maximal effect
Sequence of Cytochrome P450 3A4 (Homo sapiens) (P08684 whole entry, looked up): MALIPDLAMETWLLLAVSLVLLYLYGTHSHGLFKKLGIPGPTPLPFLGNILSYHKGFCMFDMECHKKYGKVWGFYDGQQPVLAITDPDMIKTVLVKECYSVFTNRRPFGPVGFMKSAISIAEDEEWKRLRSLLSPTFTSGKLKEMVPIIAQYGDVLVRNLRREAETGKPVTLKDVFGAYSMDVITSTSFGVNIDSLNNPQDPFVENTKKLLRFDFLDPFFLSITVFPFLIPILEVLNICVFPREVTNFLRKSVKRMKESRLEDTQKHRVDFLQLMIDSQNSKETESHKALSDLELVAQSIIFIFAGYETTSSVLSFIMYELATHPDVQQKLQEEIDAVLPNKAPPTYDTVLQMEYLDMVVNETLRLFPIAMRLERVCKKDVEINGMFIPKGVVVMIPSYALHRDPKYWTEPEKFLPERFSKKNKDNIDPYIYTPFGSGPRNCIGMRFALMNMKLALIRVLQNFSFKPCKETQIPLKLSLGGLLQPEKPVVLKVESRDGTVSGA
How it was run: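 Luminescent readout of luciferin produced by CYP3A4 (20 nM) dealkylation of Luciferin-PPXE, 25 uM (its KM). NADPH-driven reaction ran 60 min at RT after 10 min compound preincubation; data scaled to 57 uM ketoconazole as 100% inhibition.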

[8] = biological target: Cytochrome P450 3A4 (Homo sapiens) (UniProt P08684); test: qHTS Assay for Activators of Cytochrome P450 3A4 (AID 885); further: nearly all actives have a fitted effect of over 65% in size; further: potency means the concentration at half of the fitted maximal effect
How it was run: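 Using 20nM recombinant human CYP3A4 in potassium phosphate (200mM), substrate Luciferin-PPXE at 25uM, luminescent luciferin detection followed a 60-min RT NADPH reaction; data scaled to 57 uM ketoconazole.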

[9] = qHTS Assay for Lipid Storage Modulators (AID 1519; calls by dose curve); conditions: Drosophila S3 cells, BODIPY lipid droplet/cell ratio, laser cytometry, cells loaded with oleic acid
How it was run: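 Cells seeded at 5,000 per well were treated with compounds over a concentration series and loaded with oleic acid (400 uM, as added). Lipid droplet fluorescence (488 nm excitation, 500-530 nm channel) was read by laser-scanning cytometry and normalized to 20 uM Triacsin C.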

[10] = Primary qHTS for small molecule stabilizers of the endoplasmic reticulum resident proteome: Secreted ER Calcium Modulated Protein (SERCaMP) assay (AID 1508630); further: on the % scale 0 is the no-effect control and ±100 the full control effect
How it was run: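 The SH-SY5Y reporter protocol was run at 3 concentrations up to 38.3 uM (primary) or 11 concentrations (follow-up): 16 h compound, 100 nM thapsigargin for 4 h, then extracellular luciferase luminescence.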

[11] = biological target: Lysosomal acid glucosylceramidase (Homo sapiens) (UniProt P04062); test: Glucocerebrosidase-p2 (AID 348; in the data active means potency below about 10 µM; further: potency means the concentration at half of the fitted maximal effect); conditions: purified GBA, blue fluorogenic substrate, 40 min
Sequence of Lysosomal acid glucosylceramidase (Homo sapiens) (P04062 whole entry, looked up): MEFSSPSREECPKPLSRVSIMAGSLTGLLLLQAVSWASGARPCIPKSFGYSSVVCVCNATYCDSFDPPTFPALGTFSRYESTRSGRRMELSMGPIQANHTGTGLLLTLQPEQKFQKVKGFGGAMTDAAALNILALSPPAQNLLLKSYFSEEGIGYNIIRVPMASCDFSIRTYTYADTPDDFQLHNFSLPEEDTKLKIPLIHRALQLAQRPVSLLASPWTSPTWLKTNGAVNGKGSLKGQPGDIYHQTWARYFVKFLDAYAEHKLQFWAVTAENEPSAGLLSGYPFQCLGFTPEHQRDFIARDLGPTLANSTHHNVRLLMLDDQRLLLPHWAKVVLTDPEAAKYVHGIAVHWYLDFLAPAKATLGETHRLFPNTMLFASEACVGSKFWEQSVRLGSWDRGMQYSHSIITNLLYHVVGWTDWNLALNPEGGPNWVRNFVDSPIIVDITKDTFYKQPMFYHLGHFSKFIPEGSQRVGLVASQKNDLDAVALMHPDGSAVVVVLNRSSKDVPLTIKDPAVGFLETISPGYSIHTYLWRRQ
How it was run: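 Normal human glucocerebrosidase (0.2 nM) with blue fluorogenic substrate (80 uM final) in citrate/phosphate pH 5.9 with 10mM sodium taurocholate, 0.01% tween-20; 40 min RT, NaOH/glycine stop; fluorescence Ex 365/Em 440; AC50 from a titration from 0.6 nM upwards.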

[12] = biological target: Glucocorticoid receptor (Homo sapiens) (UniProt P04150); test: GR-GFP Redistribution (AID 450;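 active means compounds whose dose series gives a full or clear partial fitted curve of increased nuclear translocation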; further: potency means the concentration at half of the fitted maximal effect); conditions: U2OS GR-GFP nuclear translocation, laser cytometry, 2 h
[13] = biological target: Rap guanine nucleotide exchange factor 3 (Homo sapiens) (UniProt O95398); test: Confirmatory qHTS for antagonist of cAMP-regulated guanine nucleotide exchange factor 3 (EPAC1) (AID 1645880);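 further: plate controls were DMSO only for no effect and full effect of the ATA control for full effect; nearly all actives have a fitted effect of over 55% in size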
Sequence of Rap guanine nucleotide exchange factor 3 (Homo sapiens) (O95398 whole entry, looked up): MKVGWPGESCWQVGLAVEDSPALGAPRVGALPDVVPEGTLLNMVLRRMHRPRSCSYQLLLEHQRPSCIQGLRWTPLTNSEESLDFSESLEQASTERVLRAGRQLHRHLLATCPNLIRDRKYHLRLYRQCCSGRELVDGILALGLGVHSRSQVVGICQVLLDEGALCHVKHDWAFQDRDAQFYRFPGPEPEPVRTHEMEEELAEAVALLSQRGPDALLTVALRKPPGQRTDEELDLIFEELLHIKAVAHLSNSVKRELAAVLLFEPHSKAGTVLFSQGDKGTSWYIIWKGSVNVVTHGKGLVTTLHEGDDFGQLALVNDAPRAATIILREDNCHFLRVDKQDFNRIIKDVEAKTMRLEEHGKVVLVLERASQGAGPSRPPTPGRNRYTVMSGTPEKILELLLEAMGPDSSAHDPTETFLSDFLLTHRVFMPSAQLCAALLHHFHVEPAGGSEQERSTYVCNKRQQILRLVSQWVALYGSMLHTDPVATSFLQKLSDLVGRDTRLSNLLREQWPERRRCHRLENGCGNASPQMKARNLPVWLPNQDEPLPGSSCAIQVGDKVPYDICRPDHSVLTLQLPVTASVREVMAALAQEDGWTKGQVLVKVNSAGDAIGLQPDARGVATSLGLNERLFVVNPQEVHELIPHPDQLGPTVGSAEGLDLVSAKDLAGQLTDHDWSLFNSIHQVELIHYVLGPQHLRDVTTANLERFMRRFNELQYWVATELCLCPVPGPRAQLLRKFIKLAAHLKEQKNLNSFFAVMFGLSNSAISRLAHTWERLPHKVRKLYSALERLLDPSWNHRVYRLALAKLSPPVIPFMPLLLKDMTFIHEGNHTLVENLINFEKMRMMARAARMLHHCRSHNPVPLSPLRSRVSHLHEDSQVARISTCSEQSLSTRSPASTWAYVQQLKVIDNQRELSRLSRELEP
How it was run: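 Released BODIPY-GDP fluoresces less than Rap1-bound BODIPY-GDP; the signal is followed at 480/540 nm at 5-min intervals over 30 min, after 5 min at room temperature. Reactions contain 100 nM EPAC1, 250 nM RAP1B-BODIPY-GDP and 50 uM GDP; results are normalized to ATA and DMSO.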

[14] = biological target: Rap guanine nucleotide exchange factor 4 (Homo sapiens) (UniProt Q8WZA2); test: Confirmatory qHTS for antagonist of cAMP-regulated guanine nucleotide exchange factor 4 (EPAC2) (AID 1645885); further: nearly all actives have a fitted effect of over 25% in size; further: potency means the concentration at half of the fitted maximal effect
[15] = biological target: Dual specificity protein kinase CLK4 (Homo sapiens) (UniProt Q9HAZ1); test: qHTS Assay for Inhibitors of CDC-like Kinase 4 (Kinase-Glo Assay) (AID 1770); further: nearly all actives have a fitted effect of over 65% in size; further: potency means the concentration at half of the fitted maximal effect
Sequence of Dual specificity protein kinase CLK4 (Homo sapiens) (Q9HAZ1 whole entry, looked up): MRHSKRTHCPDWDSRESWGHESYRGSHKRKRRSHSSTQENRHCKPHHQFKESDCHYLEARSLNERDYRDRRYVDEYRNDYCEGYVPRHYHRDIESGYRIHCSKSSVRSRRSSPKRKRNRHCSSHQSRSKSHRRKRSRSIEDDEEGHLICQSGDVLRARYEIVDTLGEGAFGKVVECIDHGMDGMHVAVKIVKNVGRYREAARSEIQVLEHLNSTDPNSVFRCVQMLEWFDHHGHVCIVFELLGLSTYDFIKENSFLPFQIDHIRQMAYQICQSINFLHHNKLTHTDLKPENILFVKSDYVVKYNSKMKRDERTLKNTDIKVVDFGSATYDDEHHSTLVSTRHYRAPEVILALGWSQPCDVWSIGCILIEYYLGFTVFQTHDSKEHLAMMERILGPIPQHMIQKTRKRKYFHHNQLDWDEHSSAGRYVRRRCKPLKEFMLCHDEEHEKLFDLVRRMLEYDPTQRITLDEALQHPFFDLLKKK
How it was run: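 Readout: Kinase-Glo luminescence from ATP left after a 4.5 h room-temperature reaction of 25 nM Clk4 with 100 uM RS peptide and 1 uM ATP (final). Buffer: 25 mM Tris pH 7.5, 10 mM MgCl2.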

[16] = biological target: Dual specificity protein kinase CLK4 (Homo sapiens) (UniProt Q9HAZ1); test: qHTS Assay for Inhibitors of CDC-like Kinase 4 (ADP-FP Assay) (AID 1795); further: nearly all actives have a fitted effect of over 60% in size; further: potency means the concentration at half of the fitted maximal effect
How it was run: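 FP readout: Orange Transcreener ADP2 tracer (4 nM) plus ADP antibody, read after 30 min at room temperature. Kinase step: 6.25 nM Clk4, 100 uM RS peptide, 1 uM ATP, pH 7.5, 1 h.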

[17] = biological target: Ubiquitin carboxyl-terminal hydrolase 1 (Homo sapiens) (UniProt O94782); test: Inhibitors of USP1/UAF1: Pilot qHTS (AID 504865);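 further: rhodamine fluorescence freed from ubiquitin-rhodamine substrate followed over time; top concentration of the series differs between compounds; on the % scale 0 is the no-effect control and ±100 the full control effect; nearly all actives have a fitted effect of over 35% in size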
How it was run: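 1nM USP1/UAF1 + cpd, 15 min RT; start w/ Ub-Rho 150nM final; kinetic FL 480/540 nm, 6 reads q60 s. Buffer 50mM HEPES pH 7.8, 0.5mM EDTA, 1mM TCEP, 0.01% Tween-20, 0.1 mg/ml BSA.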

[18] = biological target: Rap guanine nucleotide exchange factor 3 (Homo sapiens) (UniProt O95398); test: Confirmatory qHTS for agonist of cAMP-regulated guanine nucleotide exchange factor 3 (EPAC1) (AID 1645881);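 further: EPAC1 catalysed release of BODIPY-GDP from Rap1B seen as fluorescence loss; 100% = effect of cAMP agonist control; nearly all actives have a fitted effect of over 75% in size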
[19] = biological target: Rap guanine nucleotide exchange factor 4 (Homo sapiens) (UniProt Q8WZA2); test: Confirmatory qHTS for agonist of cAMP-regulated guanine nucleotide exchange factor 4 (EPAC2) (AID 1645884);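 further: nucleotide exchange releases bodipy-GDP from Rap1 and this lowers its fluorescence; nearly all actives have a fitted effect of over 65% in size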; further: potency means the concentration at half of the fitted maximal effect
[20] = AP1 Signaling Pathway (AID 357; active means well fitted curve in either direction with a large enough effect, not every such curve was filed as active); conditions: ME-180 (cervical carcinoma) AP-1-bla reporter, EGF-induced, beta-lactamase ratio, 5 h; at 7.69 µM (top of the series) unless noted
How it was run: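 Read-out was the 460nm/530nm emission ratio (excitation 405nm) after CCF4 loading for 2.5 hours at room temperature. Cells carried an AP-1-driven beta-lactamase reporter, were stimulated with EC50 EGF plus compound for 5 hours, and AC50 values came from titrations.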

O=C(c1cnccn1)N1CCC2(CC1)CN(c1ccccn1)C2
-0.0464%: max response ([9]; measured here: lipid channel max response)
inactive: Potency [1] | activity change, negative = inhibition [2] -1.72% | activity, negative = inhibition [3] 22.6% | Potency [4] > 46 µM | Potency [5] | Potency [6] | Potency [7] | activity change, negative = inhibition ([9]; at 57.5 µM (top of the series)) 2.3% | outcome [10]
-1.81%: max response ([9]; measured here: cell count channel max response)
active: Potency [8] 3.98 µM

O=c1c(-c2cc(F)cc(F)c2)nc2cnc(N3CCOCC3)nc2n1-c1ccccc1
active: Potency [1] 5.01 µM
inactive: Potency [11] > 11.4 µM | Potency [12] > 9.22 µM | Potency [4] > 46 µM | Potency [5] | Potency [6] | outcome [10] | Potency [13] | Potency [14]

COc1cccc(Nc2ncc3ncc(=O)n(Cc4cccs4)c3n2)c1
active: Potency [1] 1.58 µM | Potency [15] 0.708 µM | Potency [16] 0.501 µM
inactive: Potency [11] > 11.4 µM | Potency [12] > 9.22 µM | Potency [4] > 46 µM | Potency [5] | Potency [17] | outcome [10] | Potency [13] | Potency [18] | Potency [19]

Cc1c(CC(C)(C)C(=O)O)n(Cc2ccc(Cl)cc2)c2ccc(F)cc12
active: Potency [1] 12.6 µM and 15.8 µM | Potency [14] 27.8 µM
inactive: activity change, negative = inhibition [20] -22.4% [at 38 µM] | activity, negative = inhibition [3] -0.406% [at 38 µM] | Potency [12] > 46 µM | Potency [4] > 46 µM | Potency [5] | Potency [6] | Potency [8] | outcome [10] | Potency [18] | Potency [19]

Cn1cc(-c2nc3cnc(N4CCOCC4)nc3n(CCC#N)c2=O)c2ccccc21
inactive: Potency [11] > 11.4 µM | activity change, negative = inhibition [20] -11.7% | activity change, negative = inhibition [2] -7.6% | activity, negative = inhibition [3] -5.04% | Potency [12] > 9.22 µM | Potency [4] > 46 µM | Potency [5] | Potency [6] | Potency [8] | Potency [15] | Potency [16] | Potency [17] | outcome [10] | Potency [13] | Potency [14]

COc1cccc(Cn2c(=O)c(-c3ccc(Cl)cc3)nc3cnc(N4CCNCC4)nc32)c1
inactive: Potency [11] > 11.4 µM | Potency [12] > 9.22 µM | Potency [4] > 46 µM | Potency [6] | Potency [8] | Potency [15] | Potency [16] | Potency [17] | outcome [10] | Potency [18]
active: Potency [14] 39.3 µM

COc1ccc(CNc2ccnc(-c3cccc(C#N)c3)n2)c(OC)c1
inactive: Potency [12] > 46 µM | Potency [4] > 46 µM | Potency [5] | Potency [8] | Potency [17] | outcome [10] | Potency [18] | Potency [19]
active: Potency [1] 2.51 µM | Potency [7] 2 µM | Potency [15] 15.8 µM

O=c1c(-c2cccs2)nc2cnc(N3CCOCC3)nc2n1CCc1ccccc1
inactive: Potency [11] > 11.4 µM | activity change, negative = inhibition [20] 13.2% | activity change, negative = inhibition [2] 19.8% | activity, negative = inhibition [3] 18.4% | Potency [12] > 9.22 µM | Potency [4] > 46 µM | Potency [8] | Potency [15] | Potency [16] | Potency [17] | outcome [10] | Potency [13] | Potency [14]

COc1ccccc1CNc1nc(-c2cccc(C#N)c2)nc2ccccc12
inactive: Potency [11] > 11.4 µM | activity, negative = inhibition [3] -22% | Potency [4] > 46 µM | Potency [5] | Potency [8] | Potency [16] | outcome [10] | Potency [13] | Potency [18] | Potency [14]
active: Potency [1] 1.26 µM

CN(C)c1ncc2nc(-c3cccs3)c(=O)n(C3CC3)c2n1
inactive: Potency [11] > 11.4 µM | activity change, negative = inhibition [20] 6.37% | activity change, negative = inhibition [2] 19.8% | Potency [12] > 9.22 µM | Potency [4] > 46 µM | outcome [10] | Potency [13] | Potency [14]
active: Potency [19] 19.9 µM

COc1ccc(-n2c(=O)c(-c3cccs3)nc3cnc(Nc4cccc(OC)c4)nc32)cc1
inactive: Potency [11] > 11.4 µM | activity change, negative = inhibition [20] -24.6% | Potency [1] | activity, negative = inhibition [3] -11% | Potency [4] > 46 µM | Potency [5] | Potency [8] | outcome [10] | Potency [13] | Potency [14]

COCCn1c(=O)c(-c2cccs2)nc2cnc(Nc3ccccc3)nc21
inactive: Potency [11] > 11.4 µM | activity change, negative = inhibition [20] 5.47% | activity, negative = inhibition [3] 14.8% | Potency [12] > 9.22 µM | Potency [5] | outcome [10] | Potency [13] | Potency [18] | Potency [14]

Cn1cccc1C(=O)N1CCC2(CC1)CN(c1cccc(-c3ccccc3)c1)C2
inactive: Potency [11] > 11.4 µM | activity change, negative = inhibition [20] -14% | activity change, negative = inhibition [2] -2.77% | activity, negative = inhibition [3] -13.7% | Potency [4] > 46 µM | Potency [6] | Potency [7] | outcome [10] | Potency [13] | Potency [18] | Potency [19]
active: Potency [1] 25.1 µM

COc1ccc(C(=O)N2CCC3(CCCN(Cc4cc(C(F)(F)F)cc(C(F)(F)F)c4)C3)CC2)cc1
inactive: Potency [11] > 11.4 µM | Potency [1] | activity change, negative = inhibition [2] -13.8% | activity, negative = inhibition [3] -8.85% | Potency [4] > 46 µM | Potency [5] | Potency [6] | Potency [8] | outcome [10] | Potency [18] | Potency [19]

From PubChem BioAssay (NCATS)
